# Compounds without any hit were thinned out: in the full panel of roughly 83,000, 20% have a hit.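 Cell lines were cultured in 96-well plates, exposed to a single compound concentration, and assessed for percent growth 48 hours later.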 A number with no mark means an inactive call. Calls of active or inactive are those of the source. How the source made its calls: active means growth percent below 10; inactive means the rest.
# System: K-562 leukemia
# Test: NCI-60 one-dose screen, 48 h (100 = growth as untreated, 0 = no growth, -100 = all killed)
# Settings: 10 µM unless noted
row,SMILES,growth
1,CCN1CCN(/C(=N\c2sc(-c3ccccc3)nc2-c2ccccc2)c2ccccc2)CC1,32.8%
2,CCCCN1C(=O)/C(=c2\sc3n(c2=O)C2C(NN=3)N(CC)C(=O)N2CC)c2cc(Cl)ccc21 (stereo not drawn),25.3%
3,O=C1C2=C(C(=O)c3c(O)cccc31)C(c1ccco1)c1sc(=O)[nH]c1S2 (stereo not drawn),22%
4,COc1cc(/C=C/C(=O)c2ccc(C(F)(F)F)cc2)ccc1Oc1nc(NCCO)nc(N2CCOCC2)n1,6.49% (active)
5,OC1CCN(CCCOc2c3ccc(Cl)cc3nc3c2oc2ccc(Cl)cc23)CC1,-51.7% (active)
6,Nc1c(C(=O)Nc2ccc(Cl)cc2)sc2nc(-c3cnccn3)cc(-c3cccs3)c12,40.5%
7,O=C(N/N=C/c1ccc([N+](=O)[O-])o1)c1[nH]c2ccc(Br)cc2c1-c1ccccc1,3.51% (active)
8,Cc1ccc(-c2nc(C(Cl)Cl)nc3cc(-c4ccccc4)nn23)cc1,14.3%
9,CCOC(=O)c1c(NC(=O)c2cccc(C(F)(F)F)c2)sc2cc(O)ccc12,97.3%
10,OC1CCN(CCCOc2c3ccccc3nc3c2oc2ccccc23)CC1,6.75% (active)
11,COc1ccc(C(=O)/C=C/c2ccc(OCc3ccc(Cl)cc3)c(OC)c2)cc1OC,23.9%
12,CN(C)CCCNc1c2ccccc2nc2c1oc1ccc(Cl)cc12,-1.57% (active)
13,COc1ccc(NC2=CC(=O)C(C)=C(C)C2=O)cc1,66.6%
14,COc1ccc(-n2c(SCC(=O)Nc3ccc(-c4nc5ccccc5[nH]4)cc3)nc3ccccc3c2=O)cc1,5.98% (active)
15,C/C(=N\NC(N)=O)c1c(O)sc(=O)[nH]c1=O,105%
16,OC1CCN(CCCOc2c3ccc(Cl)cc3nc3c2oc2ccccc23)CC1,-7.34% (active)
17,NS(=O)(=O)c1ccc(Nc2nc(Nc3ccccc3)nc(-n3nc(-c4ccccc4)cc3-c3ccccc3)n2)cc1,11.5%
18,COc1cc(OC)c(C2C(Cl)C(=O)N2Nc2ncnc3ccccc23)cc1OC (stereo not drawn),100%
19,CN(C)CCCOc1c2ccc(Cl)cc2nc2c1oc1ccc(Cl)cc12,-39.8% (active)
20,Cc1[nH]nc2ncc(C#Cc3cncc(C(=O)Nc4ccc(CN5CCN(C)CC5)c(C(F)(F)F)c4)c3)cc12,7.53% (active)

row,SMILES,growth
1,CC1=C(C)C(=O)C(Nc2cccc(C(F)(F)F)c2)=C(Cl)C1=O,3.78% (active)
2,Cn1cc(-c2cc(N)n3nc(-c4cn(C)c5ccc(Br)cc45)cc3n2)c2cc(Br)ccc21,5.07% (active)
3,O=c1[nH]c2ccc(Cl)cc2cc1CSc1ccccc1Nc1nccc(-c2ccc(Cl)cc2)n1,71.6%
4,COc1ccc(-c2nc3ccc(-c4nnc(SCC(=O)Nc5ccc(C(=O)/C=C/c6ccccc6)cc5)o4)cc3[nH]2)cc1OC,91.6%
5,N#Cc1nc(-c2ccccc2)oc1S(=O)(=O)N1CCN(CCc2ccccn2)CC1,6.82% (active)
6,CN1CCN(Cc2ccc(NC(=O)c3cncc(C#Cc4cnc5[nH]ncc5c4)c3)cc2C(F)(F)F)CC1,3.87% (active)
7,COc1cc(/C=C/C(=O)c2ccc(F)cc2)ccc1Oc1nc(NCCO)nc(N2CCOCC2)n1,6.99% (active)
8,Clc1ccc2c(OCCCN3CCOCC3)c3oc4ccccc4c3nc2c1,19.8%
9,O=C(c1ccc(O)cc1)C1[C@H](c2ccc(Cl)cc2)[C@@H](c2ccccc2)NC12C(=O)Nc1ccc(Cl)cc12 (stereo partly drawn),28.1%
10,Nc1cc(-c2c[nH]c3ccccc23)nc2cc(-c3c[nH]c4ccccc34)nn12,4.17% (active)
11,Oc1c(Cl)cc(Cl)c2ccc(CN3CCCCC3)nc12,21.9%
12,CN(C)CCCOc1c2ccc(Cl)cc2nc2c1oc1ccccc12,0.751% (active)
13,CS(=O)(=O)c1ccc(-c2nc3ccccn3c2/C=N/Nc2nc(-c3ccc(Br)cc3)cs2)cc1,86.1%
14,C=CCn1c(SCC(=O)c2ccc(Br)cc2)nnc1-c1c[nH]c2ccccc12,85.5%
15,COc1cc(/C=C/C(=O)c2ccccc2)ccc1Oc1nc(NCCO)nc(N2CCOCC2)n1,22.9%
16,COC1CCN(Cc2ccc3c(NNC(=O)c4cnccn4)nc4cc(F)ccc4n23)C1 (stereo not drawn),12%
17,CC(C)NC(=O)c1cc(-c2ccc(NC(=O)Nc3ccc(N4CCOCC4)c(C(F)(F)F)c3)cc2)nc2cccnc12,24.6%
18,O=C(N/N=C/c1ccco1)c1[nH]c2ccc(Br)cc2c1-c1ccccc1,8.75% (active)
19,O=C(CSc1nccc(=O)[nH]1)Nc1ccc(-c2nc3ccccc3[nH]2)cc1,105%

# System: MALME-3M melanoma
# Test: as above
# Settings: 10 µM unless noted
row,SMILES,growth
1,CCN1CCN(/C(=N\c2sc(-c3ccccc3)nc2-c2ccccc2)c2ccccc2)CC1,108%
2,CCCCN1C(=O)/C(=c2\sc3n(c2=O)C2C(NN=3)N(CC)C(=O)N2CC)c2cc(Cl)ccc21 (stereo not drawn),73.9%
3,O=C1C2=C(C(=O)c3c(O)cccc31)C(c1ccco1)c1sc(=O)[nH]c1S2 (stereo not drawn),-92.3% (active)
4,COc1cc(/C=C/C(=O)c2ccc(C(F)(F)F)cc2)ccc1Oc1nc(NCCO)nc(N2CCOCC2)n1,85.7%
5,OC1CCN(CCCOc2c3ccc(Cl)cc3nc3c2oc2ccc(Cl)cc23)CC1,-66.6% (active)
6,Nc1c(C(=O)Nc2ccc(Cl)cc2)sc2nc(-c3cnccn3)cc(-c3cccs3)c12,91.2%
7,O=C(N/N=C/c1ccc([N+](=O)[O-])o1)c1[nH]c2ccc(Br)cc2c1-c1ccccc1,23%
8,Cc1ccc(-c2nc(C(Cl)Cl)nc3cc(-c4ccccc4)nn23)cc1,3.13% (active)
9,CCOC(=O)c1c(NC(=O)c2cccc(C(F)(F)F)c2)sc2cc(O)ccc12,92.4%
10,OC1CCN(CCCOc2c3ccccc3nc3c2oc2ccccc23)CC1,-32.6% (active)
11,COc1ccc(C(=O)/C=C/c2ccc(OCc3ccc(Cl)cc3)c(OC)c2)cc1OC,82.3%
12,CN(C)CCCNc1c2ccccc2nc2c1oc1ccc(Cl)cc12,30.7%
13,COc1ccc(NC2=CC(=O)C(C)=C(C)C2=O)cc1,89.9%
14,COc1ccc(-n2c(SCC(=O)Nc3ccc(-c4nc5ccccc5[nH]4)cc3)nc3ccccc3c2=O)cc1,-57.3% (active)
15,C/C(=N\NC(N)=O)c1c(O)sc(=O)[nH]c1=O,97.5%
16,OC1CCN(CCCOc2c3ccc(Cl)cc3nc3c2oc2ccccc23)CC1,-81.2% (active)
17,NS(=O)(=O)c1ccc(Nc2nc(Nc3ccccc3)nc(-n3nc(-c4ccccc4)cc3-c3ccccc3)n2)cc1,60%
18,COc1cc(OC)c(C2C(Cl)C(=O)N2Nc2ncnc3ccccc23)cc1OC (stereo not drawn),93.2%
19,CN(C)CCCOc1c2ccc(Cl)cc2nc2c1oc1ccc(Cl)cc12,0.745% (active)
20,Cc1[nH]nc2ncc(C#Cc3cncc(C(=O)Nc4ccc(CN5CCN(C)CC5)c(C(F)(F)F)c4)c3)cc12,-28.5% (active)

row,SMILES,growth
1,CC1=C(C)C(=O)C(Nc2cccc(C(F)(F)F)c2)=C(Cl)C1=O,94.4%
2,Cn1cc(-c2cc(N)n3nc(-c4cn(C)c5ccc(Br)cc45)cc3n2)c2cc(Br)ccc21,102%
3,O=c1[nH]c2ccc(Cl)cc2cc1CSc1ccccc1Nc1nccc(-c2ccc(Cl)cc2)n1,90.4%
4,COc1ccc(-c2nc3ccc(-c4nnc(SCC(=O)Nc5ccc(C(=O)/C=C/c6ccccc6)cc5)o4)cc3[nH]2)cc1OC,97.1%
5,N#Cc1nc(-c2ccccc2)oc1S(=O)(=O)N1CCN(CCc2ccccn2)CC1,-66.9% (active)
6,CN1CCN(Cc2ccc(NC(=O)c3cncc(C#Cc4cnc5[nH]ncc5c4)c3)cc2C(F)(F)F)CC1,-27.9% (active)
7,COc1cc(/C=C/C(=O)c2ccc(F)cc2)ccc1Oc1nc(NCCO)nc(N2CCOCC2)n1,78.8%
8,Clc1ccc2c(OCCCN3CCOCC3)c3oc4ccccc4c3nc2c1,12.5%
9,O=C(c1ccc(O)cc1)C1[C@H](c2ccc(Cl)cc2)[C@@H](c2ccccc2)NC12C(=O)Nc1ccc(Cl)cc12 (stereo partly drawn),74.5%
10,Nc1cc(-c2c[nH]c3ccccc23)nc2cc(-c3c[nH]c4ccccc34)nn12,64.5%
11,Oc1c(Cl)cc(Cl)c2ccc(CN3CCCCC3)nc12,31.4%
12,CN(C)CCCOc1c2ccc(Cl)cc2nc2c1oc1ccccc12,-81.2% (active)
13,CS(=O)(=O)c1ccc(-c2nc3ccccn3c2/C=N/Nc2nc(-c3ccc(Br)cc3)cs2)cc1,128%
14,C=CCn1c(SCC(=O)c2ccc(Br)cc2)nnc1-c1c[nH]c2ccccc12,90.7%
15,COc1cc(/C=C/C(=O)c2ccccc2)ccc1Oc1nc(NCCO)nc(N2CCOCC2)n1,93.7%
16,COC1CCN(Cc2ccc3c(NNC(=O)c4cnccn4)nc4cc(F)ccc4n23)C1 (stereo not drawn),48.6%
17,CC(C)NC(=O)c1cc(-c2ccc(NC(=O)Nc3ccc(N4CCOCC4)c(C(F)(F)F)c3)cc2)nc2cccnc12,68.3%
18,O=C(N/N=C/c1ccco1)c1[nH]c2ccc(Br)cc2c1-c1ccccc1,54.9%
19,O=C(CSc1nccc(=O)[nH]1)Nc1ccc(-c2nc3ccccc3[nH]2)cc1,101%

# From PubChem BioAssay (NCI)
